# In PubChem BioAssay AID1159580 (chemical genetic matrix, 2015):
# Where “and” joins values, the source holds several entries; their conditions need not be identical. Equal values may be shown once. The whole screen tested about 5,500 compounds, of which about 2,000 (36%) were called active. Roughly 18% stayed inconclusive and do not appear here. Rule as the data show it: active = normalized growth mostly below about 0.91 (no sharp cut-off); inconclusive = no clear call, values can overlap the other calls; inactive = mostly above about 0.92. The list shows a part of the results. Where a structure was tested more than once in an assay, its records may differ in their call.
# Assay: chemical genetic growth profiling, strain panel (AID 1159580);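 also: tested at 20 µM; growth read once vehicle control cultures reached saturation at 30 °C; 1 = growth at the plate median or of vehicle wells; lower values mean less growth of the strain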
# Details: growth OD
smiles,measurement,setting,value
CCn1cc(C(=O)O)c(=O)c2ccc(C)nc21,normalized growth,"S. cerevisiae deletion strains, locus YKL009W, strain mrt4, stronger effect = lower value",0.91 (inactive)
same,normalized growth,"S. cerevisiae deletion strains, locus YKL068W, stronger effect = lower value",0.942 (inactive)
same,normalized growth,"S. cerevisiae deletion strains, locus YKL085W, strain MDH1 (second series), stronger effect = lower value",0.938 (inactive)
same,normalized growth,"S. cerevisiae deletion strains, locus YKL085W, strain MDH1, stronger effect = lower value",0.938 (inactive)
same,normalized growth,"S. cerevisiae deletion strains, locus YKL160W, strain elf1, stronger effect = lower value",0.976 (inactive)
same,normalized growth,"S. cerevisiae deletion strains, locus YKL190W, strain CNB1, stronger effect = lower value",0.933 (inactive)
same,normalized growth,"S. cerevisiae deletion strains, locus YKR001C, strain vps1, stronger effect = lower value",0.812 (active)
same,normalized growth,"S. cerevisiae deletion strains, locus YKR026C, strain gcn3, stronger effect = lower value",0.965 (inactive)
same,normalized growth,"S. cerevisiae deletion strains, locus YKR091W, strain srl3, stronger effect = lower value",0.926 (active)
same,normalized growth,"S. cerevisiae deletion strains, locus YLL001W, strain dnm1, stronger effect = lower value",0.946 (inactive)
same,normalized growth,"S. cerevisiae deletion strains, locus YLL026W, stronger effect = lower value",0.94 (inactive)
same,normalized growth,"S. cerevisiae deletion strains, locus YLL041C, strain sdh2, stronger effect = lower value",0.931 (inactive)
same,normalized growth,"S. cerevisiae deletion strains, locus YLR027C, strain aat2, stronger effect = lower value",0.942 (inactive)
same,normalized growth,"S. cerevisiae deletion strains, locus YLR039C, strain RIC1, stronger effect = lower value",0.447 (active)
same,normalized growth,"S. cerevisiae deletion strains, locus YLR058C, strain SHM2, stronger effect = lower value",0.921 (inactive)
same,normalized growth,"S. cerevisiae deletion strains, locus YLR102C, strain apc9, stronger effect = lower value",0.933 (inactive)
same,normalized growth,"S. cerevisiae deletion strains, locus YLR113W, strain HOG1, stronger effect = lower value",0.94 (inactive)
same,normalized growth,"S. cerevisiae deletion strains, locus YLR221C, strain rsa3, stronger effect = lower value",0.943 (inactive)
same,normalized growth,"S. cerevisiae deletion strains, locus YLR258W, strain gsy2, stronger effect = lower value",0.939 (inactive)
same,normalized growth,"S. cerevisiae deletion strains, locus YLR262C, strain YPT6 (second series), stronger effect = lower value",0.297 (active)
same,normalized growth,"S. cerevisiae deletion strains, locus YLR262C, strain YPT6, stronger effect = lower value",0.406 (active)
same,normalized growth,"S. cerevisiae deletion strains, locus YLR268W, strain sec22, stronger effect = lower value",0.868 (active)
same,normalized growth,"S. cerevisiae deletion strains, locus YLR320W, strain mms22, stronger effect = lower value",0.976 (inactive)
same,normalized growth,"S. cerevisiae deletion strains, locus YLR330W, strain CHS5, stronger effect = lower value",0.949 (inactive)
same,normalized growth,"S. cerevisiae deletion strains, locus YLR342W, strain FKS1 (second series), stronger effect = lower value",0.958 (inactive)
same,normalized growth,"S. cerevisiae deletion strains, locus YLR342W, strain FKS1, stronger effect = lower value",0.912 (inactive)
same,normalized growth,"S. cerevisiae deletion strains, locus YLR357W, strain rsc2, stronger effect = lower value",1.09 (inactive)
same,normalized growth,"S. cerevisiae deletion strains, locus YLR370C, strain arc18, stronger effect = lower value",0.943 (inactive)
same,normalized growth,"S. cerevisiae deletion strains, locus YLR371W, strain rom2, stronger effect = lower value",0.941 (inactive)
same,normalized growth,"S. cerevisiae deletion strains, locus YLR384C, strain iki3, stronger effect = lower value",0.926 (inactive)
same,normalized growth,"S. cerevisiae deletion strains, locus YLR418C, strain cdc73, stronger effect = lower value",0.852 (inactive)
same,normalized growth,"S. cerevisiae deletion strains, locus YML016C, strain PPZ1, stronger effect = lower value",0.887 (active)
same,normalized growth,"S. cerevisiae deletion strains, locus YML032C, strain rad52, stronger effect = lower value",0.883 (active)
same,normalized growth,"S. cerevisiae deletion strains, locus YML120C, strain ndi1, stronger effect = lower value",0.954 (inactive)
same,normalized growth,"S. cerevisiae deletion strains, locus YML124C, strain tub3, stronger effect = lower value",0.916 (active)
same,normalized growth,"S. cerevisiae deletion strains, locus YMR058W, strain fet3, stronger effect = lower value",0.943 (inactive)
same,normalized growth,"S. cerevisiae deletion strains, locus YMR078C, strain ctf18, stronger effect = lower value",0.927 (inactive)
same,normalized growth,"S. cerevisiae deletion strains, locus YMR125W, strain sto1, stronger effect = lower value",1.02 (inactive)
same,normalized growth,"S. cerevisiae deletion strains, locus YMR129W, stronger effect = lower value",0.941 (inactive)
same,normalized growth,"S. cerevisiae deletion strains, locus YMR205C, strain PFK2, stronger effect = lower value",0.986 (inactive)
same,normalized growth,"S. cerevisiae deletion strains, locus YMR223W, strain ubp8, stronger effect = lower value",0.947 (inactive)
same,normalized growth,"S. cerevisiae deletion strains, locus YMR231W, strain pep5, stronger effect = lower value",0.891 (active)
same,normalized growth,"S. cerevisiae deletion strains, locus YMR263W, strain SAP30, stronger effect = lower value",0.97 (inactive)
same,normalized growth,"S. cerevisiae deletion strains, locus YMR307W, strain GAS1, stronger effect = lower value",0.756 (inactive)
same,normalized growth,"S. cerevisiae deletion strains, locus YNL067W, strain RPL9B, stronger effect = lower value",0.949 (inactive)
same,normalized growth,"S. cerevisiae deletion strains, locus YNL071W, strain lat1, stronger effect = lower value",0.925 (inactive)
same,normalized growth,"S. cerevisiae deletion strains, locus YNL128W, strain TEP1, stronger effect = lower value",0.941 (inactive)
same,normalized growth,"S. cerevisiae deletion strains, locus YNL153C, strain GIM3, stronger effect = lower value",0.971 (inactive) and 1.01 (inactive)
same,normalized growth,"S. cerevisiae deletion strains, locus YNL175C, strain NOP13, stronger effect = lower value",0.944 (inactive)
same,normalized growth,"S. cerevisiae deletion strains, locus YNL183C, strain NPR1, stronger effect = lower value",0.911 (inactive)
same,normalized growth,"S. cerevisiae deletion strains, locus YNL197C, strain WHI3, stronger effect = lower value",0.939 (inactive)
same,normalized growth,"S. cerevisiae deletion strains, locus YNL209W, strain ssb2, stronger effect = lower value",0.929 (inactive)
same,normalized growth,"S. cerevisiae deletion strains, locus YNL224C, strain SQS1, stronger effect = lower value",0.944 (inactive)
same,normalized growth,"S. cerevisiae deletion strains, locus YNL233W, strain BNI4, stronger effect = lower value",0.994 (inactive)
same,normalized growth,"S. cerevisiae deletion strains, locus YNL248C, strain rpa49, stronger effect = lower value",0.984 (inactive)
same,normalized growth,"S. cerevisiae deletion strains, locus YNL250W, strain rad50, stronger effect = lower value",0.939 (inactive)
same,normalized growth,"S. cerevisiae deletion strains, locus YNL271C, strain bni1, stronger effect = lower value",0.864 (active)
same,normalized growth,"S. cerevisiae deletion strains, locus YNL298W, strain CLA4, stronger effect = lower value",0.871 (active)
same,normalized growth,"S. cerevisiae deletion strains, locus YNL307C, strain MCK1, stronger effect = lower value",0.955 (inactive)
same,normalized growth,"S. cerevisiae deletion strains, locus YNL322C, strain KRE1 (second series), stronger effect = lower value",0.983 (inactive)
same,normalized growth,"S. cerevisiae deletion strains, locus YNL322C, strain KRE1, stronger effect = lower value",0.933 (inactive) and 0.965 (inactive)
same,normalized growth,"S. cerevisiae deletion strains, locus YNR049C, strain mso1, stronger effect = lower value",0.937 (inactive)
same,normalized growth,"S. cerevisiae deletion strains, locus YNR052C, strain pop2, stronger effect = lower value",0.803 (active)
same,normalized growth,"S. cerevisiae deletion strains, locus YOL006C, strain TOP1, stronger effect = lower value",1.04 (inactive)
same,normalized growth,"S. cerevisiae deletion strains, locus YOL012C, strain htz1",0.496 (inactive)
same,normalized growth,"S. cerevisiae deletion strains, locus YOL147C, strain pex11, stronger effect = lower value",0.926 (active)
same,normalized growth,"S. cerevisiae deletion strains, locus YOR001W, strain rrp6, stronger effect = lower value",0.828 (active)
same,normalized growth,"S. cerevisiae deletion strains, locus YOR061W, strain CKA2, stronger effect = lower value",0.898 (inactive)
same,normalized growth,"S. cerevisiae deletion strains, locus YOR069W, strain VPS5, stronger effect = lower value",0.918 (active)
same,normalized growth,"S. cerevisiae deletion strains, locus YOR070C, strain gyp1, stronger effect = lower value",0.935 (inactive)
same,normalized growth,"S. cerevisiae deletion strains, locus YOR080W, strain dia2, stronger effect = lower value",0.927 (inactive)
same,normalized growth,"S. cerevisiae deletion strains, locus YOR083W, strain WHI5 (second series), stronger effect = lower value",0.968 (inactive)
same,normalized growth,"S. cerevisiae deletion strains, locus YOR083W, strain WHI5, stronger effect = lower value",0.935 (inactive)
same,normalized growth,"S. cerevisiae deletion strains, locus YOR106W, strain vam3, stronger effect = lower value",0.964 (inactive)
same,normalized growth,"S. cerevisiae deletion strains, locus YOR136W, strain idh2, stronger effect = lower value",0.969 (inactive)
same,normalized growth,"S. cerevisiae deletion strains, locus YOR144C, strain elg1, stronger effect = lower value",0.914 (active)
same,normalized growth,"S. cerevisiae deletion strains, locus YOR184W, strain ser1, stronger effect = lower value",0.882 (inactive)
same,normalized growth,"S. cerevisiae deletion strains, locus YOR231W, strain MKK1, stronger effect = lower value",0.888 (inactive)
same,normalized growth,"S. cerevisiae deletion strains, locus YOR265W, strain rbl2, stronger effect = lower value",0.93 (inactive)
same,normalized growth,"S. cerevisiae deletion strains, locus YOR270C, strain vph1, stronger effect = lower value",1.08 (inactive)
same,normalized growth,"S. cerevisiae deletion strains, locus YOR290C, strain snf2, stronger effect = lower value",0.962 (inactive)
same,normalized growth,"S. cerevisiae deletion strains, locus YOR316C, strain cot1, stronger effect = lower value",0.926 (inactive)
same,normalized growth,"S. cerevisiae deletion strains, locus YPL051W, strain arl3, stronger effect = lower value",0.903 (active)
same,normalized growth,"S. cerevisiae deletion strains, locus YPL055C, strain LGE1, stronger effect = lower value",1.05 (inactive) and 1.03 (inactive)
same,normalized growth,"S. cerevisiae deletion strains, locus YPL078C, strain atp4, stronger effect = lower value",0.927 (inactive)
same,normalized growth,"S. cerevisiae deletion strains, locus YPL106C, strain sse1, stronger effect = lower value",1.06 (inactive)
same,normalized growth,"S. cerevisiae deletion strains, locus YPL240C, strain hsp82, stronger effect = lower value",0.931 (inactive)
same,normalized growth,"S. cerevisiae deletion strains, locus YPL241C, strain CIN2, stronger effect = lower value",0.945 (inactive) and 0.927 (active)
same,normalized growth,"S. cerevisiae deletion strains, locus YPL256C, strain CLN2, stronger effect = lower value",0.993 (inactive)
same,normalized growth,"S. cerevisiae deletion strains, locus YPR119W, strain clb2, stronger effect = lower value",0.918 (active)
same,normalized growth,"S. cerevisiae deletion strains, locus YPR141C, strain kar3, stronger effect = lower value",0.954 (inactive)
same,normalized growth,"S. cerevisiae deletion strains, locus YPR163C, strain tif3, stronger effect = lower value",0.882 (active)
same,normalized growth,"S. cerevisiae deletion strains, locus YPR167C, strain met16, stronger effect = lower value",0.929 (inactive)
same,normalized growth,"S. cerevisiae deletion strains, strain wtn01, stronger effect = lower value",0.915 (inactive)
same,normalized growth,"S. cerevisiae strains, strain wild type, stronger effect = lower value",0.932 (inactive)
